{"source": "PubChem BioAssay AID1962", "about": "(The Scripps Research Institute Molecular Screening Center, 2009)", "note": "Hit rate of the full screen: of about 300,000 compounds, about 2,500 (0.83%) were called active. Only a selection was taken, and actives are over-represented in it overall. A number with no mark means an inactive call.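 How the source made its calls: active means inhibition above the mean of all tested compounds plus 3 SD, set per screening campaign (cut at about 24% in these data); inactive means the rest.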", "data": [{"tested_on": "tRNA 2'-phosphotransferase TPT1 (Candida albicans SC5314)", "assay": "tRNA 2'-phosphotransferase blockers, C. albicans – biochemical, fluorescence polarization, primary screen (AID 1962);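 further: plate controls were DMSO alone for no effect and ferristatin control at 100 nM for full effect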", "conditions": "recombinant caTPT1, FP RNA substrate dephosphorylation; at 5 µM; stronger effect = higher value", "values": [{"smiles": "O=S1(=O)CCO[C@H]2Cc3ccccc3[C@H]2N1Cc1ccccc1", "inhibition": "3.47%"}, {"smiles": "CCOc1ccc(Oc2nc(C)cc(OC)n2)nn1", "inhibition": "-1.74%"}, {"smiles": "O=[N+]([O-])c1cccc(/C=N/Nc2ncc(Br)cn2)c1", "inhibition": "0.84%"}, {"smiles": "Cc1nn2c(=O)cc(COC(=O)c3ccc(NC(=O)C(C)(C)C)cc3)nc2s1", "inhibition": "-2.53%"}, {"smiles": "CNc1nc2c(C)cccn2c(=O)c1C=Nc1ccc(OC)cc1", "inhibition": "1.1%"}, {"smiles": "COc1ccc(/C=C2\\SC(=S)N(CC(=O)NNC(=O)c3ccncc3)C2=O)cc1", "inhibition": "-4.74%"}, {"smiles": "NC(=O)NCCCC(=O)O", "inhibition": "-0.59%"}, {"smiles": "COc1ccc(Cc2nc(-c3ccccn3)no2)cc1OC", "inhibition": "48.4% (active)"}, {"smiles": "O=C(Nc1ccc(S(=O)(=O)Nc2nccs2)cc1)c1cc(=O)[nH]c2ccccc12", "inhibition": "11.7%"}, {"smiles": "O=C(O)C(c1ccccc1)N1C(=O)/C(=C\\c2ccc(-c3cccc(Cl)c3)o2)SC1=S", "note": "(centres undefined)", "inhibition": "134% (active)"}, {"smiles": "CC(=O)N1N=C(c2ccncc2)OC1(Cc1ccccc1)Cc1ccccc1", "inhibition": "-0.93%"}, {"smiles": "CN1C(=O)/C(=C\\c2ccc(-c3ccccc3)o2)SC1=S", "inhibition": "47% (active)"}, {"smiles": "Cc1nc2ccccc2nc(=O)c1NNc1ccc([N+](=O)[O-])cc1", "inhibition": "33% (active)"}, {"smiles": "COc1cc(/C=C2/SC(=S)N(Cc3ccccc3)C2=O)cc(OC)c1O", "inhibition": "89.8% (active)"}, {"smiles": "Cn1cc[n+](C)c1COc1ccc(C=O)cc1", "inhibition": "-0.82%"}, {"smiles": "O=c1oc2ccccc2c(CNc2ccccc2)c1[N+](=O)[O-]", "inhibition": "-2.94%"}, {"smiles": "O=C(O)CCCC(=O)Nc1ccc(Oc2cccc(C(F)(F)F)c2)nc1", "inhibition": "-1.11%"}, {"smiles": "CCN(CC)c1ccc(/C=N/Nc2nc(C)cc(C)n2)c(O)c1", "inhibition": "25.2% (active)"}, {"smiles": "CN1CCN(CCC(=O)N/N=C/C=C2\\N(C)c3ccccc3C2(C)C)CC1", "inhibition": "11.7%"}, {"smiles": "COc1ccc(Nc2ccc([N+](=O)[O-])cn2)cn1", "inhibition": "-14.7%"}, {"smiles": "CC(NC(=O)CC1SC(N)=NC1=O)c1ccccc1", "note": "(centres undefined)", "inhibition": "2.18%"}, {"smiles": "CC(=O)c1cnc(SCC(=O)O)nc1C", "inhibition": "-5.63%"}, {"smiles": "C=CCn1c(COc2ccc(F)cc2)nnc1SCC(=O)Nc1cccc(S(N)(=O)=O)c1", "inhibition": "-5.67%"}, {"smiles": "O=C1NCC(=O)N(Cc2ccccc2)/C1=C/c1ccccc1", "inhibition": "1.04%"}, {"smiles": "Oc1ccc(/C=N/Nc2nc(-c3ccccc3F)nc3ccccc23)c(O)c1", "inhibition": "24.8% (active)"}, {"smiles": "Cc1cc(C)nc(N/N=C/c2ccncc2)n1", "inhibition": "3.38%"}, {"smiles": "COc1cc(/C=C2/C(=O)NN(c3cccc(Cl)c3)C2=O)cc(Br)c1O", "inhibition": "130% (active)"}, {"smiles": "CC(C)(C)C1C/C(=C/c2ccco2)C(=O)/C(=C/c2ccco2)C1", "note": "(centres undefined)", "inhibition": "71.8% (active)"}, {"smiles": "COC1=C/C(=C/c2c(N)n3nc(CC(=O)N4CCOCC4)sc3nc2=O)C=CC1=O", "inhibition": "9.73%"}, {"smiles": "Cc1ccc(Cc2nc(-c3cccc(C)c3)no2)cc1", "inhibition": "1.83%"}, {"smiles": "O=C(CC12CC3CC(CC(C3)C1)C2)Nc1ccc2c(c1)COC2=O", "inhibition": "-3.75%"}, {"smiles": "Nc1ccc(C(=O)Nc2ccccc2N)cc1", "inhibition": "-2.37%"}, {"smiles": "CCOc1nnc(C)c2c(C)n(-c3cccc(Cl)c3)nc12", "inhibition": "24.6% (active)"}, {"smiles": "Cc1cc(-c2ccc(S(=O)(=O)N3CCc4ccccc4C3)s2)on1", "inhibition": "-0.99%"}, {"smiles": "COc1ccc(Br)cc1/C=N/n1c(C)nnc1C", "inhibition": "-0.28%"}, {"smiles": "COCCNC(=O)C1CCN(C(=O)C2CC(=O)N(c3ccc(C)cc3)C2)CC1", "note": "(centres undefined)", "inhibition": "1.54%"}, {"smiles": "CCN1C(=O)/C(=c2\\s/c(=C3\\Sc4ccccc4N3C)c(=O)n2C)N(C)C1=S", "inhibition": "-1.53%"}, {"smiles": "COc1cc(/C=N/Nc2nc3ccccc3s2)ccc1O", "inhibition": "-1.42%"}, {"smiles": "C#CCOCCOCCOCCNc1nc(N2CCN(C(=O)CCCCCCCCCCNC(=O)Cn3cc(CCCCCN)nn3)CC2)nc(N2CCN(C(=O)CCCCCCCCCCNC(=O)[C@H](CO)n3cc(CCCSC)nn3)CC2)n1", "inhibition": "-0.6%"}, {"smiles": "Cc1ccc(N2CCN(C(=O)c3cccs3)CC2)c(C)c1", "inhibition": "-2.58%"}, {"smiles": "O=C(COC(=O)c1cnccn1)Nc1cccc2ccccc12", "inhibition": "-2.21%"}, {"smiles": "Cc1cccc2cc3c(N)c(C(=O)N4CCCc5ccccc54)sc3nc12", "inhibition": "45.2% (active)"}, {"smiles": "O=S(=O)(c1cccc(-c2nnc(SC(F)F)n2-c2ccccc2)c1)N1CCCCC1", "inhibition": "-5.49%"}, {"smiles": "O=C(O)c1ccc(/C=C2\\SC(=S)N(NC(=O)c3ccc(Br)cc3)C2=O)cc1", "inhibition": "5.29%"}, {"smiles": "Cc1cccc(COc2ccccc2/C=N/Nc2ccc([N+](=O)[O-])cc2)c1", "inhibition": "92.1% (active)"}, {"smiles": "O=C(NC1CCCCC1)C1CCCN(S(=O)(=O)c2ccc(Br)s2)C1", "note": "(centres undefined)", "inhibition": "-22.4%"}, {"smiles": "Cc1cc(NC(=O)Nc2c[nH]c(=O)[nH]c2=O)ccc1Br", "inhibition": "0.27%"}, {"smiles": "Cc1ccc(Cl)c(NC(=O)CN(C)CC(=O)Nc2ccc(F)c(F)c2F)c1Cl", "inhibition": "2.01%"}, {"smiles": "Cc1ccc(S(=O)(=O)N2[C@@H](c3ccccc3F)C(C(=O)O)=CC[C@H]2c2ccc(Cl)cc2)cc1", "inhibition": "-4.36%"}, {"smiles": "CO[C@@H]1[C@@H](OC(N)=O)[C@@H](O)C(Oc2ccc3c(O)c(NC(=O)c4ccc(O)c(CC=C(C)C)c4)c(=O)oc3c2C)OC1(C)C", "note": "(some centres undefined)", "inhibition": "-0.98%"}, {"smiles": "COc1ccc(NS(=O)(=O)c2ccc(C)c(C(=O)N(C)Cc3ccc(OC)cc3OC)c2)cc1", "inhibition": "-1.13%"}, {"smiles": "O=C(CNc1ccc(F)cc1F)NC(=O)NCc1ccco1", "inhibition": "-0.97%"}, {"smiles": "CCCCN(CCCC)CCNC(=O)CN1C(=O)COc2ccc(S(=O)(=O)N3CCOCC3)cc21", "inhibition": "-4.55%"}, {"smiles": "COc1ccc(CCNS(=O)(=O)c2cccc3cccnc23)cc1OC", "inhibition": "1.77%"}, {"smiles": "Cc1cc(/C=C2/SC(=O)N(CC(=O)N3CCCC3)C2=O)c(C)n1C", "inhibition": "-4.95%"}, {"smiles": "O=S(=O)(c1ccc(F)cc1)N1CCN(C(=S)NCc2ccco2)CC1", "inhibition": "1.64%"}, {"smiles": "O=C(NCCCCCCNC(=O)NCc1ccco1)NCc1ccco1", "inhibition": "-3.7%"}, {"smiles": "COc1ccc(N=C(C)c2sc3ccccc3c2O)cc1", "inhibition": "63.5% (active)"}, {"smiles": "CN(C)C1=NC[C@H](Cc2ccccc2)N1CCc1ccc(F)cc1", "inhibition": "-4.71%"}, {"smiles": "COc1cc(/C=C(\\C#N)c2nc3c(s2)CC(C)CC3)ccc1O", "note": "(centres undefined)", "inhibition": "128% (active)"}, {"smiles": "CN1/C(=C\\C=C2\\N=C(c3ccc(F)cc3)OC2=O)C(C)(C)c2ccccc21", "inhibition": "110% (active)"}, {"smiles": "NC(=O)c1c(NC(=O)c2ccccc2)sc2c1CCCC2", "inhibition": "1.25%"}, {"smiles": "Cc1ccc(N2NC(=O)/C(=C/C=C/c3ccco3)C2=O)cc1C", "inhibition": "4.93%"}, {"smiles": "COc1ccc(C(=O)CC(=O)c2ccc(C)cc2)c(O)c1", "inhibition": "-1.28%"}, {"smiles": "COc1ccc(/C=C(\\C#N)C(=O)ONC2=NCCCCC2)cc1", "inhibition": "0.43%"}, {"smiles": "CCOc1ccc(N=Cc2c(O)n(-c3cccc(C)n3)c(=O)c3ccccc23)cc1", "inhibition": "1.89%"}, {"smiles": "O=C(c1cc(-c2ccc(F)cc2)on1)N1CCN(c2ccc(F)cc2)CC1", "inhibition": "-5.93%"}, {"smiles": "Cc1ccc(NS(=O)(=O)c2ccc(N/N=C/c3ccccc3OCC(=O)O)c([N+](=O)[O-])c2)c(C)c1", "inhibition": "-2.41%"}, {"smiles": "COc1ccc2c(c1)CCNC2Cc1ccc(OC)c(O)c1", "note": "(centres undefined)", "inhibition": "-2.2%"}, {"smiles": "COc1ccc(/C=C(\\NC(=O)c2ccccc2)C(=O)NCCN2CCOCC2)cc1OC", "inhibition": "-0.34%"}, {"smiles": "CCOC(=O)c1c(NC(=O)NC(C)(C)C)sc2c1CCN(C)C2", "inhibition": "2.5%"}, {"smiles": "CCOC(=O)c1sc(/N=C/C2=C(O)CC(C)(C)CC2=O)c(C(=O)OCC)c1C", "inhibition": "-1.8%"}, {"smiles": "Cn1cccc1/C=C1\\SC(=S)N(NC(=O)c2ccc(Cl)cc2)C1=O", "inhibition": "84.1% (active)"}, {"smiles": "CCN1/C(=C\\c2ccc3ccccc3[n+]2CC)Sc2cc(C)ccc21", "inhibition": "68.7% (active)"}, {"smiles": "O=C(c1cccc(F)c1)N1CCN(c2ccc([N+](=O)[O-])c(N3CCCCC3)c2)CC1", "inhibition": "-2.61%"}, {"smiles": "C/C(=C/C(=O)N1CCN(C)CC1)C(=O)O", "inhibition": "3.89%"}, {"smiles": "COc1ccccc1C1CC(=O)n2c(nc(-c3ccccc3)c2-c2ccccc2)S1", "note": "(centres undefined)", "inhibition": "-2.44%"}, {"smiles": "CC(=O)Nc1ccc(/C=C/C(=O)c2ccccc2)cc1", "inhibition": "15.6%"}, {"smiles": "Nc1nonc1-n1nnc(C(=O)N/N=C/c2ccccc2O)c1CN1CCCC1", "inhibition": "-0.45%"}, {"smiles": "CN=C(c1ccccc1)c1c(C)cccc1C", "inhibition": "-0.46%"}, {"smiles": "O=C(c1c(F)cccc1Cl)N1CCN(c2ccccn2)CC1", "inhibition": "0.41%"}, {"smiles": "C#CCOCCOCCOCCNc1nc(N2CCN(C(=O)[C@H](CCCCN)n3cc(CCC(=O)O)nn3)CC2)nc(N2CCN(C(=O)[C@H](CCCCN)n3cc(CC(C)O)nn3)CC2)n1", "note": "(some centres undefined)", "inhibition": "-2.04%"}, {"smiles": "Cc1c(CC(=O)N2CCN(C(=O)C3COc4ccccc4O3)CC2)c(=O)oc2c(O)c(O)ccc12", "note": "(centres undefined)", "inhibition": "51% (active)"}, {"smiles": "CCOC(=O)/C(C#N)=C/c1ccc(N2CCCCC2)cc1", "inhibition": "116% (active)"}, {"smiles": "O=C(Nc1ccc(Cl)c(Cl)c1)N1CC=C(c2ccccc2)CC1", "inhibition": "-0.49%"}, {"smiles": "Cc1cc(/C=N/Nc2ccc([N+](=O)[O-])cn2)c(C)n1-c1cccc(C(=O)O)c1", "inhibition": "43% (active)"}, {"smiles": "O=C(Nn1c(-c2ccccc2)nc2ccccc2c1=O)c1ccc([N+](=O)[O-])cc1", "inhibition": "-2.22%"}, {"smiles": "COc1ccc(/C=C(\\C#N)c2c[nH]c3ccccc23)cc1", "inhibition": "0.42%"}, {"smiles": "CCOc1cc(-c2noc(CCCC(=O)NC3CCCCC3)n2)ccc1OC", "inhibition": "3.27%"}]}]}
